Most compounds without a hit are left out; they make up all but 3.5% or so of the library.
MITF primary: blocks human microphthalmia-associated transcription factor; AID 1259374; AlphaScreen MITF homodimerization, bead proximity signal; inhibition, % at 2.6 µM; 650,000 compounds, 0.91% hits; O75030; in the data active = inhibition above about 50%;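 note: 0% = vehicle wells with protein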
Target sequence (O75030 whole entry, looked up): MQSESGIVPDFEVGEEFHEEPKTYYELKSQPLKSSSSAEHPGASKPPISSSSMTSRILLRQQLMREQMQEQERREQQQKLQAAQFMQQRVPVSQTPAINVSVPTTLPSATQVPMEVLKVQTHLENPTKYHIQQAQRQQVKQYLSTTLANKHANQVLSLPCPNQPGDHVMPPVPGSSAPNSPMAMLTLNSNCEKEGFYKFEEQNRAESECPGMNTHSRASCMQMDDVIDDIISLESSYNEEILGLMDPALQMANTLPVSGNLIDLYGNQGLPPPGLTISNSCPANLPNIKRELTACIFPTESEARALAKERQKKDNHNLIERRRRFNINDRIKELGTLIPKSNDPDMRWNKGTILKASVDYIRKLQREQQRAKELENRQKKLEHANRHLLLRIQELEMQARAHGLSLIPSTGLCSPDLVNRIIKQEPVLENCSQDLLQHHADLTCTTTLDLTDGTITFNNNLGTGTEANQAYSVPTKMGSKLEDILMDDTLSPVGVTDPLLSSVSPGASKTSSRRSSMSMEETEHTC
GPR151 ag: activators of human GPR151. Q8TDV0. PathHunter beta-arrestin GPR151 cells, luminescence. activation, % at 11.2 µM. 650,000 compounds, 1% hits; in the data active = activation above about 4.9%;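 note: 0% = median of compound wells and 100% = cells with positive control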
TEAD-YAP block: TEAD-YAP interaction inhibition; AID 1259422; 640,000 compounds, 1.4% hits; inhibition, % at 9.12 µM; HEK-TIYL cells, TEAD-Gal4/YAP UAS-luciferase luminescence; in the data active = inhibition above about 32%;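 note: 0% = median of test compound wells and 100% = reference inhibitor wells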
FBW7 activator: activators of human E3 ligase FBW7 | 650,000 compounds, 0.13% hits | normalized activity (activation), % at 26.1 µM | AlphaScreen FBW7–phospho-cyclin E peptide binding, activator screen | Q969H0; in the data active = normalized activity above about 1.9%;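 note: purified mutant Fbw7 with reduced substrate affinity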
GPR151 conf act: human GPR151 activation, confirmation screen. GPR151 PathHunter beta-arrestin cells, luminescence, 90 min; % of EA-reagent control over plate median. 6,700 tested, under 10 active. AID 1508609. activation, % at 11.2 µM. shares compounds with GPR151 ag;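 active = mean percent activation across replicates above the confirmation screen cutoff of 4.91%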
GPR119 ag: counter-screen for GPR151 activators: effect on human GPR119; GPR119 PathHunter beta-arrestin cells, luminescence, 90 min; 0 = compound-well median, 100 = enzyme-acceptor control; AID 1508611; activation, % at 11.2 µM; shares compounds with GPR151 ag; 6,700 compounds, 0.3% hits;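 active = mean percent activation in the counterscreen above 29.09%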;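 note: counterscreen on off-target GPR119 to flag nonselective hits from the GPR151 activator screen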
Numbers without * were called inactive; . = no result shown; ! = a repeat was not active.

SMILES | MITF primary | GPR151 ag | TEAD-YAP block | FBW7 activator | GPR151 conf act | GPR119 ag
CNC(=O)c1cc(F)ccc1Nc1cc(Nc2cccc(OC)c2)ncc1C(F)(F)F | -10 | 9.3* | 14 | 0 | 1 | -1
COC(=O)c1c(C)[nH]c(C(=O)COC(=O)CCc2ccc(OC)c(OC)c2)c1C | 6 | 5.7* | 5 | 0 | 0 | 4
COc1ccc(C(=O)OCC(=O)NC(=O)NC2CCCC2)c(O)c1 | -6 | 1 | 8 | 0 | . | .
O=C1N/C(=C/c2ccccc2F)C(=O)N1Cc1ccc(Br)cc1 | -11 | 0 | 16 | 0 | . | .
N#C/C(=C\c1ccc(-c2ccccc2C#N)o1)C(N)=S | 0 | 6.0* | 1 | 0 | 0 | 1
O=C(NCc1cccc(C(F)(F)F)c1)C1CC12CCN(Cc1ccco1)CC2 (stereo unspecified) | 20 | -1 | 4 | 0 | . | .
COCCCN1C(=O)c2ccc(C(=O)Oc3ccc(C(C)(C)C)cc3)cc2C1=O | 8 | 5.2* | 3 | 1 | 1 | -3
COc1ccc(CCNc2nc(Nc3ccc(-n4ccnc4)cc3)ncc2C)cc1 | 7 | 4.9* | 18 | 1 | 0 | -8
Cc1ccc(/C=C2\N=C3CCCCCN3C2=O)cc1 | -1 | -2 | -12 | 0 | . | .
COc1ccccc1CSc1nnc(N)s1 | 0 | 0 | -7 | 0 | . | .
COc1cccc(-n2nnc3c(N4CCN(S(=O)(=O)c5cc(F)ccc5F)CC4)ncnc32)c1 | -5 | 6.0* | 2 | 0 | -1 | -4
O=C(Cc1ccccc1)NCCn1ncc2c(N3CCN(c4ccc(F)cc4)CC3)ncnc21 | 0 | 1 | 12 | 0 | . | .
CCOc1cc(C2C(C#N)=C(N)Oc3c2ccc2ccccc32)ccc1O (stereo unspecified) | 17 | 0 | 12 | 0 | . | .
CC1=CC(C)C(CNCCN2CCNCC2)C(C)C1 (stereo unspecified) | -8 | 4.9* | -7 | 0 | 0 | 1
CCc1cccc(NC(=O)CCC(=O)Nc2cccc(CC)c2)c1 | 14 | 7.5* | -3 | 0 | 0 | -15
O=C(CCCn1c(=S)[nH]c2cc3c(cc2c1=O)OCO3)NCc1cccc(Cl)c1 | 6 | 5.3* | 5 | 0 | 0 | 9
CCC(C)(C)C1CCC(NC(=O)C(=O)Nc2ccccc2)CC1 (stereo unspecified) | 8 | 6.3* | -14 | 0 | 0 | -5
COC(=O)C[n+]1csc2ccccc21 | 14 | 7.8* | 6 | -1 | 0 | 5
COc1ccc(Cl)cc1NC(=O)N(C)Cc1c(C)nn(C)c1C | -15 | 9.6* | -21 | 1 | 1 | -2
Cc1cc(C)c2cc(C#N)c(N3CCCN(C(=O)CCC(=O)O)CC3)nc2c1 | 6 | 1 | -7 | 0 | . | .
O=[N+]([O-])c1c(Nc2ccc(Br)cc2)cc(N2CCCCC2)c2nonc12 | 6 | 2 | 9 | 0 | . | .
CCn1c(=O)c(C(=O)NNC(=O)c2ccc([N+](=O)[O-])cc2)c(O)c2ccccc21 | 7 | 21* | 0 | 0 | 0 | -6
COc1cc([N+](=O)[O-])cc(/C=C2/C(=O)NC(=O)N(c3cccc(C)c3)C2=O)c1O | 2 | 5.3* | 4 | 0 | 1 | 7
CC(=O)c1snc(Nc2cc(Cl)ccc2F)c1N | 1 | 0 | -34 | 0 | . | .
Cc1cccc(C(C)C)c1NC(=O)CCS(=O)(=O)c1ccc2c(c1)SCC(=O)N2 | 4 | 5.5* | 1 | 0 | 0 | 6
SMILES | MITF primary | GPR151 ag | TEAD-YAP block | FBW7 activator | GPR151 conf act | GPR119 ag
Cc1ccc(Cl)cc1NC(=O)Cn1cnc2c(-c3ccccc3)csc2c1=O | 1 | 7.3* | 1 | 0 | -1 | -1
CSc1ccc(NC(=O)N2CCCC(c3nc4ccccc4[nH]3)C2)cc1 (stereo unspecified) | 4 | -1 | -10 | 0 | . | .
CCCCc1ccc(NS(=O)(=O)c2ccc(OCC(=O)OC)cc2)cc1 | -9 | 5.2* | -8 | 0 | 0 | 3
Cc1cc2ncn(C(=O)c3c(-c4ccccc4)noc3C)c2cc1C | 2 | 1 | 11 | 0 | . | .
COc1ccc2c(-c3csc(N)n3)c[nH]c2c1 | -2 | 8.4* | 14 | 0 | 0 | 6
CCOC(=O)C1=C(CN2CCN(CC)CC2)NC(=O)NC1c1cc(C)ccc1C (stereo unspecified) | -21 | 7.5* | -6 | 0 | 0 | 8
COc1c(Cl)cc(Cl)cc1/C=N/N=C1/NC(=O)CS1 | -10 | 1 | -2 | 0 | . | .
CCn1c2ccccc2n2c(=O)n(CC(=O)NCC3COc4ccccc4O3)nc12 (stereo unspecified) | -5 | 7.5* | 13 | 1 | 2 | 7
CC1CCc2c(sc(NC(=O)CN3CCN(C(=O)C4CC4)CC3)c2C(N)=O)C1 (stereo unspecified) | -8 | 0 | -7 | 0 | . | .
CC1(C(=O)O)CCC(C(=O)Nc2ccc(Nc3ccccc3)cc2)C1(C)C (stereo unspecified) | 12 | 1 | -1 | 0 | . | .
N#Cc1c(C(F)(F)F)cc(-c2ccccc2)nc1SCC(=O)N1c2ccccc2Sc2ccc(Cl)cc21 | -5 | 1 | 0 | 1 | . | .
CCOC(=O)c1nc(-c2ccccc2)oc1C(F)(F)F | 10 | 0 | 2 | 0 | . | .
O=C(Nc1ccc(Cl)cn1)c1ccc(Cl)cc1Cl | 14 | 7.0* | 15 | 0 | 0 | -12
CCCCOc1ccc(/C=C/C(=O)N2CCCCC2)cc1 | 3 | 5.6* | -38 | 0 | 1 | -7
CN(C(=O)c1ccc(-n2cc(NC(=O)c3ccoc3)cn2)cc1)C(C1CC1)C1CC1 | 11 | 0 | -7 | 0 | . | .
Cc1ccc(/C=C2\C(=O)NC(=O)N(c3cccc(Br)c3)C2=O)cc1[N+](=O)[O-] | -4 | 5.1* | 8 | 0 | 0 | 12
O=C(N/N=C/c1ccccc1O)c1cc(-c2ccc(Br)cc2)n[nH]1 | 16 | 5.5* | 2 | 0 | 1 | -5
COC(=O)Cn1cc(/C=C(/C#N)C(=O)Nc2ccccc2)c2ccccc21 | 2 | 0 | 2 | 0 | . | .
C=C(C)CN(CC)Cc1nc(-c2ccccn2)no1 | 6 | 14* | 2 | 0 | 0 | 0
CS(=O)(=O)c1ccc2nc(NC(=O)CS(=O)(=O)c3ccc(Cl)cc3)sc2c1 | 3 | 5.4* | 6 | 0 | 1 | 6
Cc1ccc(N2C(=O)NC(=O)/C(=C/C=C/c3ccc(N(C)C)cc3)C2=O)cc1 | 18 | 1 | 3 | 0 | . | .
O=C(c1ccc2c(c1)OCO2)N1CCN(c2ccc(Cl)cc2)CC1 | 17 | 5.5* | -6 | 0 | 3 | -2
COc1ccc(CCNC(=O)CSc2nc3ccccc3c(=O)n2CCc2ccc(OC)c(OC)c2)cc1OC | -4 | 0 | 6 | 0 | . | .
COc1ccccc1-n1c(SCC(N)=O)nnc1-c1ccco1 | -4 | 0 | -2 | 0 | . | .
Cc1cc(C)c2nc(NNC(=O)c3cccc(F)c3)sc2c1 | 11 | 0 | 3 | 0 | . | .

Screening results: PubChem BioAssay, The Scripps Research Institute Molecular Screening Center
